According to PubChem BioAssay (NCATS):
Results filed as inconclusive are left out. Active and inactive are the calls of the source. Calls follow the shape of the dose curve; as a rule, active = well fitted inhibition curve with a large enough effect; inconclusive = small, poorly fitted or top-dose-only effect; inactive = no such curve, though single readings can be large or run the other way.

The compounds below were run against Retinaldehyde dehydrogenase 3 (Homo sapiens) (UniProt P47895) (assay: qHTS for Inhibitors of the Aldehyde Dehydrogenase Family (ALDH1A3) Confirmatory screens (AID 2061311; also: potency is read from the fitted curve at half-maximal effect; nearly all actives have a fitted effect of over 60% in size)). Settings: ALDH inhibition qHTS; series mostly up to 46 µM; activity change, negative = inhibition: at the top concentration.

Row | Compound | Potency
1 | Cc1ccnc(NC(=S)N2CCN(c3ccc(O)cc3)CC2)c1 | 12.7 µM (active)
2 | CC(=O)Nc1sc2c(c1-c1cc3ccccc3o1)CCNC2 | 11.3 µM (active)
3 | CCc1noc(-c2cccn3c(CNC(=O)COc4ccc(F)cc4)nnc23)n1 | 7.08 µM (active)
4 | O=C1CCCC2=C1C(c1cccnc1Br)N=C(Nc1nc3ccccc3o1)N2 (stereo not drawn) | 20.1 µM (active)
5 | Cc1ccnc(NCc2ccc(O)c3ncccc23)c1 | 7.12 µM (active)
6 | FC(F)(F)c1ccccc1-c1nc(NCc2ccc(-c3ccccc3)cc2)c2ccccc2n1 | 3.57 µM (active)

These compounds were tested against Retinal dehydrogenase 2 (Homo sapiens) (UniProt O94788) (assay: qHTS for Inhibitors of the Aldehyde Dehydrogenase Family (ALDH1A2) Confirmation screens (AID 2061314; also: nearly all actives have a fitted effect of over 65% in size; as to activity, negative = inhibition: % is scaled to controls: 0 for no effect and ±100 for the full control effect)). Settings: ALDH1A2 enzyme inhibition qHTS confirmation; series mostly up to 45.9 µM; activity, negative = inhibition: at the top concentration.

Row | Compound | activity, negative = inhibition | outcome
7 | Cc1cccc(-c2nc3c(cnn3-c3ccccc3)c(=O)n2-c2ccc(Br)cc2)c1 | -14.4% (inactive) | –
8 | Cc1ccc(Cc2nc3ccccc3nc2SCC(=O)Nc2cccc(C(F)(F)F)c2)cc1 | -26.5% (inactive) | –
9 | COc1ccc(OC)c(N(CC(=O)NCc2ccccc2)S(=O)(=O)c2ccccc2)c1 | -16.7% (inactive) | –
10 | CCc1nn(-c2ccccc2)c(Oc2cccc(C)c2)c1CCC(=O)N1CCOCC1 | -4.72% (inactive) | –
11 | CCc1nn2c(=O)c(S(=O)(=O)Nc3ccc(C(C)C)cc3)c(C)nc2s1 | -1.75% (inactive) | –
12 | COC(=O)c1ccccc1NC(=O)CSc1nc(-c2ccccc2)cc(C(F)(F)F)n1 | -10% (inactive) | –
13 | CN(C)C(=O)CN1C(=O)CO[C@H](c2ccc(NS(=O)(=O)c3cccc(F)c3)cc2)[C@H]1CO | -2.17% (inactive) | –
14 | CCn1cc(C(=O)N(C)c2cc(C)ccc2C)c2cc(OC)c(OC)cc2c1=O | -30.1% (inactive) | –
15 | Cc1nn2c(=O)cc(COC(=O)c3ccc(F)cc3)nc2s1 | -3.77% (inactive) | –
16 | Cc1cccc(NC(=O)CSc2nc3ccccc3nc2N2CCOCC2)c1C | -14% (inactive) | –
17 | COc1ccc(-c2nocc2CCC(=O)NCCc2ccc(S(N)(=O)=O)cc2)cc1 | 2.41% (inactive) | –
18 | Cc1ccc(CN(C(=O)COc2ccc([N+](=O)[O-])cc2)c2ccccn2)cc1 | – | inactive
19 | CCc1ccc(N(CC)C(=O)c2cn(C)c(=O)c3cc(OC)c(OC)cc23)cc1 | -2.63% (inactive) | –
20 | O=C(NCC(=O)N1CCOCC1)c1ccc(-c2cnc3ccccc3c2)cc1 | -4.18% (inactive) | –
21 | COc1ccccc1CC(=O)NCc1cccnc1-n1cnc2ccccc21 | -1.72% (inactive) | –
22 | Cc1ccc(S(=O)(=O)N2CCCC(Cn3cnc4cccnc43)C2)cc1C (stereo not drawn) | -6.76% (inactive) | –

Row | Compound | activity, negative = inhibition | outcome
23 | CCOc1ccc(N(C)S(=O)(=O)c2cc(-c3cc(C)no3)ccc2OC)cc1 | -25.7% (inactive) | –
24 | COc1ccc(NC(=O)c2cc(S(=O)(=O)N3CCOCC3)ccc2OC)cc1 | -27.1% (inactive) | –
25 | CCc1noc(-c2nc(Cc3cccc(F)c3)no2)n1 | – | inactive
26 | COC(=O)CSc1ccc2nnc(CCNS(=O)(=O)c3ccccc3)n2n1 | -2.36% (inactive) | –
27 | COc1ccc(NC(=O)CN2C(=O)COc3ccc(S(=O)(=O)N4CCOCC4)cc32)cc1 | 1.43% (inactive) | –
28 | CCc1c(-c2ccccc2)nc2ccccc2c1C(=O)NC(C)c1ccccc1 (stereo not drawn) | -15.2% (inactive) | –
29 | Cc1nn(-c2ccc3nnc(C)n3n2)c(C)c1CCC(=O)Nc1ccc(OC(F)(F)F)cc1 | – | inactive
30 | COc1ccc(CN(C)c2ccc(-c3nc(-c4ccccc4)no3)cc2[N+](=O)[O-])cc1 | -18.2% (inactive) | –
31 | COCCNC(=O)CNC(=O)c1ccc(-c2cccc(C(F)(F)F)c2)cc1 | – | inactive
32 | Cc1cccc(-c2nc3c(cnn3-c3ccccc3)c(=O)n2-c2ccc(Cl)cc2)c1 | 1.22% (inactive) | –
33 | O=C(COc1ccccc1-c1nc(-c2ccccc2)no1)Nc1cccc([N+](=O)[O-])c1 | -19.6% (inactive) | –
34 | COc1ccc(OC)c(S(=O)(=O)Nc2ccc3[nH]c(=O)[nH]c3c2)c1 | -6.5% (inactive) | –
35 | Cc1ccc(S(=O)(=O)N2CCC(C(=O)Nc3ccc(Oc4ccccc4)cc3)CC2)cc1 | -10% (inactive) | –
36 | COC(=O)c1cc(C)nc2c1c(=O)nc(SCc1ccccc1Cl)n2C1CC1 | -24.6% (inactive) | –
37 | Cn1nc(C(=O)N2CCOCCNC(=O)CC2)c2ccccc21 | -13.3% (inactive) | –
38 | COc1ccc(NC(=O)CCc2c(C)nc3c(c2C)c(=O)n(C)c(=O)n3C)cc1OC | 0.614% (inactive) | –
